# Results from PubChem BioAssay.
# The source made the active and inactive calls.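 The calls were made as follows, unless noted: active = visually confirmed hit in the image check and inhibition above 20%; inconclusive = visually confirmed hit but inhibition not above 20%; inactive = no visual hit in the image check.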
# Assays:
# [1] = inhibitors of TNFa-induced NFkB p65 translocation, primary screen, imaging, HUVEC, MLSMR starter and 10KST1 sets (AID 438;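 active = inhibition above 20% together with a positive visual image hit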;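 also: compound added about 3h40 before a 20 min TNFalpha stimulation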;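 as to inhibition: signal is the nuclear over cytoplasmic p65 intensity ratio per well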); conditions: HUVEC TNFa-induced p65 nuclear translocation; cell count: measured here: nuclei count (cytotoxicity indicator), at 2.08 µM; inhibition: at 2 µM, stronger effect = higher value, 0% TNFa-plus-vehicle, 100% no-TNFa wells
# [2] = reduction of polyQ htt aggregates in cells – imaging, exon1htt(103Q)mCFP cells, high-content imaging, primary screen (AID 483;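 active = visual image review flags a hit and inhibition of aggregation exceeds 20%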;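 also: compound exposure lasted 3 days before fixation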;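 as to nuclei count: percent of the per-plate median nuclei count of sample wells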); conditions: exon1htt(103Q)mCFP cell line, aggregate imaging, at 2 µM; inhibition of aggregation: stronger effect = higher value; nuclei count: measured here: cell count, toxicity
# [3] = endothelial E-selectin expression blockers – imaging, HUVEC, immunofluorescence, MLSMR starter and 10KST1 sets, primary screen (AID 487); conditions: HUVEC TNFalpha-induced E-selectin immunofluorescence imaging, at 2 µM; inhibition: stronger effect = higher value; nuclei count: measured here: cell number, toxicity;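 as to inhibition: signal is fraction of cell area covered by stained E-selectin grains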;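 as to nuclei count: 100% = median nuclei count of all wells on the same plate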
# [4] = target: Voltage-gated potassium channel subunit beta-2 (Rattus norvegicus) (UniProt P62483); test: inhibitors of rat Kvbeta2 reductase activity – biochemical, NADPH fluorescence, primary screen (AID 622;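 active = fluorescence slope higher than the sample average by over 3 SD, cut at about -0.22 in these data, passing the limit was not always enough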;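 also: slope of raw intensity against log time taken from 70 to 1610 s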); conditions: recombinant KvBeta, 4-cyanobenzaldehyde reduction, at 10 µM, stronger effect = higher value
# [5] = target: Voltage-gated potassium channel subunit beta-2 (Rattus norvegicus) (UniProt P62483); test: enhancers of rat Kvbeta2 NADPH turnover – biochemical, NADPH fluorescence, primary screen (AID 623;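 active = NADPH fluorescence slope more negative than the mean of all samples by about 3 SD, 99.7% confidence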;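 also: fluorescence intensity change per second fitted from 20 to 320 s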); conditions: Recombinant KvBeta, NADPH fluorescence decrease slope, 10 min; at 10 µM; stronger effect = lower value
# [6] = target: Alpha-2C adrenergic receptor (Homo sapiens) (UniProt P18825); test: compounds altering alpha2C-coupled GIRK flux – cell-based, HEK293 alpha2C/GIRK1/2, thallium flux, primary screen (AID 624;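 active = fluorescence slope after compound addition differing from the mean of all screened samples at 99.7% confidence, in either direction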;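 also: slope of fluorescence ratio to pre-addition baseline per second over 15 to 24 s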); conditions: thallium flux BTC fluorescence, at 10 µM, actives lie on both sides
# [7] = blockers of RIG-like receptor reporter activation – cell-based, Sendai virus stimulus, luciferase, 10K MLSCN set, TLR/RLR signaling modifier project, primary screen (AID 602276;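 active = inhibition at or above 50% at 10 µM; inactive = inhibition below 50%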;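 also: firefly luciferase from ISG56 promoter only with Renilla not read in this screen; 0% = Sendai virus plus DMSO and 100% = medium plus DMSO without virus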); conditions: HEK293 RL24 IRF3 luciferase reporter, at 10 µM, stronger effect = higher value
# [8] = TLR3 IRF3 reporter activation blockers – cell-based, poly I:C stimulus, luciferase, 10K MLSCN set, primary screen (AID 602277;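 active = inhibition of the reporter signal at or above 50%; inactive = inhibition below 50%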); conditions: HEK293-TLR3 RL24 IRF3 luciferase reporter, at 10 µM, stronger effect = higher value
# Sequence of Alpha-2C adrenergic receptor (Homo sapiens) (P18825 whole entry, looked up): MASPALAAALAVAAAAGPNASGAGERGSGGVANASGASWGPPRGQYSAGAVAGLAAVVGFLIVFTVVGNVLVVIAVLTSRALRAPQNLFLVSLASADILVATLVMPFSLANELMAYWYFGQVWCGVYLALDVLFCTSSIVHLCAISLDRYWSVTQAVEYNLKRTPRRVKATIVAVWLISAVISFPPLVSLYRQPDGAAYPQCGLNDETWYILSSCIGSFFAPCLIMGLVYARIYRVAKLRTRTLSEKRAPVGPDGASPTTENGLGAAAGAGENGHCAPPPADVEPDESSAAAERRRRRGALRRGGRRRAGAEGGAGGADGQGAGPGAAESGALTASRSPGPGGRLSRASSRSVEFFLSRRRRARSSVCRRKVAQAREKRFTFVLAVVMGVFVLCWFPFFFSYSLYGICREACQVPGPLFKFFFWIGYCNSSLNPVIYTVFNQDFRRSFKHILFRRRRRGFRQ
# Sequence of Voltage-gated potassium channel subunit beta-2 (Rattus norvegicus) (P62483 whole entry, looked up): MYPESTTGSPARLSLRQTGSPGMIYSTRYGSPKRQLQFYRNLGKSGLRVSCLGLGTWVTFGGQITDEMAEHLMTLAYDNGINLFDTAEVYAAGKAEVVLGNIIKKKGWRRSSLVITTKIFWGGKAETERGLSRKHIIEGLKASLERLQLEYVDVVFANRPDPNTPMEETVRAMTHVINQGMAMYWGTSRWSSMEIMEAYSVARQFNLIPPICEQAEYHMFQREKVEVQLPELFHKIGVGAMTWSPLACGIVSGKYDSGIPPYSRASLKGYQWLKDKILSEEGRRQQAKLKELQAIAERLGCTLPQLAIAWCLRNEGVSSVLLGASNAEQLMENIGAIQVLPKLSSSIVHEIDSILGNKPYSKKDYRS
Compound,cell count [1],inhibition [1],inhibition of aggregation [2],nuclei count [2] [%],inhibition [3],nuclei count [3] [%],fluorescence slope [4],NADPH fluorescence slope [5],slope [6],inhibition [7],inhibition [8]
CCOC(=O)Cn1c(CCC(=O)O)ccc1-c1ccc(F)cc1,584,-5% (inactive),-12.4% (inactive),98.2,-54.4% (inactive),97.7,-0.548 (inactive),-2.7e-05 (inactive),0.00704 (inactive),15.5% (inactive),39.4% (inactive)
CC(C)Cn1c(CN2CCN(c3ccccc3F)CC2)nc2c1c(=O)[nH]c(=O)n2C,664,-7.7% (inactive),-8.3% (inactive),101,-7.3% (inactive),103,-0.521 (inactive),-3.3e-05 (inactive),0.00688 (inactive),10.6% (inactive),19.7% (inactive)
C=COC(=O)CSc1snc(SCC(=O)OC)c1C#N,300,-6.3% (inactive),11.1% (inactive),102,-31.9% (inactive),88.9,-0.581 (inactive),-4.2e-06 (inactive),0.00524 (inactive),15.5% (inactive),18.4% (inactive)
Cc1csc(NC(=O)c2cc3c(s2)-c2ccccc2OC3)n1,417,8.8% (inactive),27.8% (inactive),121,-27.8% (inactive),103,-0.247 (inactive),-1.9e-06 (inactive),0.00681 (inactive),-42% (inactive),-118% (inactive)
CC(=O)Nc1ccc(OCC(O)CN2CCN(c3cccc(Cl)c3)CC2)cc1 (stereo not drawn),469,7% (inactive),-19.8% (inactive),115,-27.1% (inactive),115,-0.481 (inactive),-4.2e-05 (inactive),0.00626 (inactive),3.23% (inactive),21.4% (inactive)
O=C(/C=N/O)NCc1ccncc1,420,1.2% (inactive),0.7% (inactive),98.3,28.2% (inactive),88,-0.606 (inactive),-2.2e-05 (inactive),0.00648 (inactive),8.28% (inactive),11.3% (inactive)
CCN(CC)c1nc(N(CC)CC)[nH]c(=O)n1,477,-6.5% (inactive),15.2% (inactive),92.1,-0.4% (inactive),59.6,-0.512 (inactive),-3.2e-05 (inactive),0.00579 (inactive),3.82% (inactive),-16% (inactive)
CCOC(=O)C1=C(C)N(C)C(=O)NC1c1ccccc1OC (stereo not drawn),692,-11.4% (inactive),-20.9% (inactive),92.6,50.2% (inactive),93.2,-0.4 (inactive),-1.2e-05 (inactive),0.00553 (inactive),16.2% (inactive),33.7% (inactive)
Cc1nc2ccccc2c2oc(C(=O)NCCN3CCCCC3C)cc12 (stereo not drawn),558,5.4% (inactive),15.4% (inactive),87.5,-1.3% (inactive),120,-0.614 (inactive),-3.9e-05 (inactive),0.00617 (inactive),7.56% (inactive),66.5% (active)
COc1ccc(Cl)cc1N1CC(c2nc3ccccc3[nH]2)CC1=O (stereo not drawn),542,1.4% (inactive),2% (inactive),114,1.9% (inactive),107,-0.607 (inactive),6.8e-06 (inactive),0.00704 (inactive),16.2% (inactive),16.9% (inactive)
COc1ccc(S(=O)(=O)N2CCCC2C(=O)Nc2ccc(C)cc2)cc1 (stereo not drawn),469,42.3% (active),-25% (inactive),130,-11.9% (inactive),73.3,-0.498 (inactive),-5.1e-05 (inactive),0.00758 (inactive),12.2% (inactive),7.96% (inactive)
Cc1ccc(-c2cc3nc4c(c(=O)n3[nH]2)CCCC4)cc1,663,-11% (inactive),-8.5% (inactive),73.1,-69.9% (inactive),119,-0.454 (inactive),1.7e-05 (inactive),0.00436 (inactive),-9.26% (inactive),-48.6% (inactive)
CCOC(=O)c1c(C)[nH]c(C(=O)CSc2nc3ccccc3o2)c1C,479,10.6% (inactive),-23.1% (inactive),107,28.7% (inactive),94.5,-0.3 (inactive),1.8e-05 (inactive),0.00682 (inactive),-1.31% (inactive),0.358% (inactive)
C/C=C(\CS(=O)(=O)c1ccccc1)S(=O)(=O)c1ccccc1,167,2.2% (inactive),9.7% (inactive),101,-49.3% (inactive),73,-0.508 (inactive),-1.7e-05 (inactive),0.00524 (inactive),19.1% (inactive),21.9% (inactive)
CC1Cc2nc(SCC(=O)Nc3nccs3)n(C)c(=O)c2S1 (stereo not drawn),584,12% (inactive),12.8% (inactive),109,-23.5% (inactive),111,-0.539 (inactive),-2.7e-05 (inactive),0.00648 (inactive),11.6% (inactive),28.2% (inactive)
Cc1noc(C)c1S(=O)(=O)N1CCCC(C(=O)NCCc2ccc(Cl)cc2)C1 (stereo not drawn),402,7.3% (inactive),-8.8% (inactive),107,-78.1% (inactive),106,-0.471 (inactive),-0.000191 (inactive),0.00592 (inactive),11.6% (inactive),7.58% (inactive)
CC(=O)c1ccccc1Oc1nc(CN2CCOCC2)nc2scc(-c3cccs3)c12,330,-5.7% (inactive),13.6% (inactive),99.2,-50.4% (inactive),109,-0.478 (inactive),-1.8e-05 (inactive),0.00384 (inactive),7.86% (inactive),37.7% (inactive)
COc1cc(NC(=O)C2C3C=CC(C3)C2C(=O)O)c(OC)cc1Cl (stereo not drawn),406,0.8% (inactive),-31% (inactive),98.6,19.6% (inactive),90,-0.49 (inactive),-6.5e-06 (inactive),0.00705 (inactive),-7.81% (inactive),20.2% (inactive)
COc1ccc(-n2c(SCc3ccc(C#N)cc3)nnc2-c2ccccn2)cc1,692,-5.8% (inactive),-4.4% (inactive),105,-18.8% (inactive),118,-0.599 (inactive),-3.8e-05 (inactive),0.00521 (inactive),-1.12% (inactive),11.2% (inactive)
Cc1nnc(SCC(=O)Nc2cc(C(F)(F)F)ccc2N2CCOCC2)o1,271,0.2% (inactive),16.1% (inactive),99.1,-2.6% (inactive),95.1,-0.379 (inactive),-3.9e-07 (inactive),0.00303 (inactive),10.8% (inactive),32.5% (inactive)
O=C(CSc1nnnn1-c1ccccc1Cl)Nc1ccc2c(c1)OCCO2,660,-3.4% (inactive),3.2% (inactive),107,-55% (inactive),118,-0.548 (inactive),-5.9e-05 (inactive),0.00706 (inactive),15.2% (inactive),30.5% (inactive)
CCN(C(=O)c1c(OC)cccc1OC)c1nnc(-c2cccnc2)s1,892,3.3% (inactive),-35.8% (inactive),105,-49.6% (inactive),137,-0.336 (inactive),-3.4e-05 (inactive),0.00467 (inactive),8.32% (inactive),18.6% (inactive)
CCOc1cc(C(=O)Nc2c3c(nn2C(C)(C)C)CS(=O)C3)cc(OCC)c1OCC (stereo not drawn),525,-16.3% (inactive),-15.3% (inactive),109,16.3% (inactive),122,-0.545 (inactive),2.6e-05 (inactive),0.00616 (inactive),6.91% (inactive),3.04% (inactive)
O=c1[nH]cnc2c1C1(CCCC1)Cc1ccccc1-2,381,-10.6% (inactive),19.5% (inactive),87,-22.8% (inactive),110,-0.274 (inactive),-1.9e-05 (inactive),0.00586 (inactive),9.37% (inactive),35.4% (inactive)
O=C(C1CCCN(S(=O)(=O)c2cnc[nH]2)C1)N1CCN(c2ccc(Cl)cc2)CC1 (stereo not drawn),566,8% (inactive),-31.8% (inactive),103,-71.3% (inactive),123,-0.523 (inactive),3.4e-05 (inactive),0.00672 (inactive),-6.86% (inactive),0.571% (inactive)
Cn1c(=O)oc2cc(S(=O)(=O)N3CCN(c4ccccn4)CC3)ccc21,826,8% (inactive),24.1% (inactive),116,-36.5% (inactive),117,-0.577 (inactive),-4.3e-05 (inactive),0.00702 (inactive),15% (inactive),31.2% (inactive)
COc1ccc(OC)c(NC(=O)C2C3CC4OC(=O)C2C4C3)c1 (stereo not drawn),318,-5.7% (inactive),6.4% (inactive),117,-119% (inactive),114,-0.322 (inactive),-5.4e-05 (inactive),0.0056 (inactive),13.4% (inactive),18.6% (inactive)
O=C1C2CC=CCC2C(=O)N1c1ccc(Cc2ccncc2)cc1 (stereo not drawn),591,-2.9% (inactive),-8.1% (inactive),107,29.1% (inactive),95.7,-0.43 (inactive),5.4e-05 (inactive),0.00567 (inactive),-2.68% (inactive),-12.7% (inactive)
